Test results reported in PubChem BioAssay AID651965 (National Center for Advancing Translational Sciences (NCATS), 2013).
Out of some 340,000 compounds screened, about 6,400 (1.9%) were called active. Roughly 4% stayed inconclusive and do not appear here. Calls follow the shape of the dose curve; as a rule, active = well fitted falling curve with a large enough effect; inconclusive = small, poorly fitted or top-dose-only effect; inactive = no such curve, though single readings can be large or run the other way. For the sample, actives were picked, then their nearest neighbours and some compounds at random.

Target: ATP-dependent Clp protease proteolytic subunit (Bacillus subtilis (strain 168)) (UniProt P80244)
Test: qHTS Assay for Activators of ClpP; also: the source files actives as falling curves though it sought activators and does not explain the sign; nearly all actives have a fitted effect of over 65% in size
Details: purified B. subtilis ClpP, FRET peptide cleavage, 20 min; series mostly up to 57.5 µM
Description: The Clp protease proteolytic subunit (ClpP) is the core unit of the Clp complex belonging to the peptidase family S14 that hydrolyzes protein into small peptides in the presence of ATP and magnesium. It is ubiquitously expressed and is the major protease in bacteria. […] Unlike common antibiotics that simply interfere with the essential enzyme activity, ADEP binding activates the ClpP core in the absence of the regulatory Clp-ATPases leading to uncontrolled proteolysis and eventually cell death. Activators binding to the docking site on ClpP can also block formation of the ClpXP and ClpA/C-P holoenzyme complexes interfering with the normal biological functions of ClpP and thus have the potential to become new anti-microbials.
To identify activators of ClpP, a FRET based quenching reversal assay was developed using a purified B. subtilis ClpP and a decapeptide substrate (FRET-FV). The FRET-FV is tagged with a fluorescent molecule amino benzoic acid (donor) at the N-terminus and a nitrotyrosine quencher (acceptor) at the C-terminus. FRET-FV cleaves upon activation of ClpP with ADEP treatement and reverses the quenching effect of the nitrotyrosine causing an increase in fluorescence emission signal at 430nm. This assay was used to screen the Molecular Libraries Small Molecule Repository (MLSMR).
NIH Molecular Libraries Probe Production Centers Network [MLPCN]
NIH Chemical Genomics Center [NCGC]
Assay Submitter (PI): Michael Maurizi, National Cancer Institute
Two and a half microL/well of purified enzyme solution (final concentrations 10 microg/mL B. subtilis ClpP in 100 mM Tris/HCl pH8, 100 mM KCl, 0.05% low protease BSA, 2.5% glycerol, 0.01% Tween-20 buffer) was dispensed into 1536-well assay plates (Greiner, black solid, medium-binding plates) with Aurora Discovery BioRAPTR Flying Reagent Dispenser (FRD, Beckton-Dickenson). Compound solution (23 nL) was transferred to the assay plate using Kalypsys pin tool equipped with a 1536-pin tool. […] FRET signals at time 0 and after 20 min room temperature incubation were obtained using the PerkinElmer Envision plate reader with 320nm excitation and 430nm emission filters. Delta FRET value (Time 20 - Time 0) was calculated and normalized to the delta FRET value of positive control ADEP (5.8 microM final concentration) and negative control DMSO and no enzyme wells.
Potency is read from the fitted curve at half-maximal effect.

Chain of ATP-dependent Clp protease proteolytic subunit (Bacillus subtilis (strain 168)) (P80244 whole entry, looked up): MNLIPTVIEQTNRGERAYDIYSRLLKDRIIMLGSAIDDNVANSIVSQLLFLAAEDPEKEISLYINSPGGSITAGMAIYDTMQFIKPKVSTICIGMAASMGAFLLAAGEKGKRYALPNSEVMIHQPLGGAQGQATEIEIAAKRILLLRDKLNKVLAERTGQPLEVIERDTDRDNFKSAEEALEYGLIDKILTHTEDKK

Potency, inactive:
Cc1cccc(C(=O)Nc2ccccc2-c2nnn(CC(=O)Nc3ccc4c(c3)OCCO4)n2)c1
CC1(c2ccccc2)CC(C)(C)N(C(=O)c2cc([N+](=O)[O-])cc([N+](=O)[O-])c2)c2ccccc21 (centres undefined)
CCOC(=O)CC(=O)CSc1nc(-c2ccccc2)cc(-c2ccc(Cl)cc2)c1C#N
Cc1ccccc1NC(=O)c1ccc(COc2ccc3c(C)cc(=O)oc3c2)cc1
CCOC(=O)[C@H]1Nc2ccc(Cl)cc2[C@@H]2[C@H]1C1CC(c3ccccc31)N2C(=O)OCc1ccccc1 (some centres undefined)
COc1ccc(NC(=O)c2sc(=O)n(Cc3ccc(S(=O)(=O)N(C)C)cc3)c2C)cc1
C=CCn1c(SCn2nnc3ccccc3c2=O)nnc1-c1ccc(Cl)cc1
CC(C)(C(=O)N1CCC1(C)C(=O)NS(=O)(=O)c1ccc(Br)cc1)c1ccccc1 (centres undefined)
Oc1ccc(-c2[nH]ncc2-c2nc3ccccc3s2)c(O)c1
Cc1ccc2c(c1)c1ncn(CCC3=CCCCC3)c(=O)c1n2C
CC(C)(C)OC(=O)N(Cc1ccco1)S(=O)(=O)c1ccccc1Br
O=C1C(Sc2cccc(F)c2)=C[C@@]2(O)CC[C@@H](O)[C@]1(Sc1cccc(F)c1)[C@H]2O
COc1ccccc1-c1nnc(-c2ccc(F)cc2)o1
C[C@@H]1CN([C@@H](C)CO)C(=O)CCCn2nncc2CO[C@H]1CN(C)Cc1ccc(C(F)(F)F)cc1
OC(CBr)CN1CCCCC1 (centres undefined)
CCOc1cc(C(C(=O)NCC2CCCO2)N(C(=O)Cn2nnc3ccccc32)c2cccc(OC)c2)ccc1O (centres undefined)
Cc1ccc([C@H]2N[C@]3(CCCN(Cc4ccccc4)C3=O)[C@H]3C(=O)N(Cc4ccccc4)C(=O)[C@@H]23)cc1
CCc1nc2c(OCc3ccccc3)cccn2c1N(C)C(=O)c1ccco1
COCCN(Cc1ccco1)C(=O)Cn1ncc2c([nH]c3ccccc32)c1=O
NS(=O)(=O)c1ccc(NC2=CC(c3ccc(F)cc3)N(c3ccc(S(N)(=O)=O)cc3)C2=O)cc1 (centres undefined)
OC[C@@H]1CN(Cc2cccs2)C[C@H](n2cnc3c(NC4CCCC4)ncnc32)O1
O=C(Cc1ccc(Cl)cc1)Nc1ccc2nn(-c3ccc(Cl)cc3)nc2c1
CCCCCc1c(-c2ccc(OC)c(OC)c2)ncn1CCc1ccccc1OC
COc1ccc(-c2c(C)nn3c(N4CCC(C(=O)NCCC(C)C)CC4)cc(C)nc23)cc1OC
COc1ccc(C(=O)C(OP(=O)(OC)OC)c2ccccc2OC)cc1 (centres undefined)
COc1ccc(C(=O)NNS(=O)(=O)c2ccc(C)cc2)cc1
Cc1ccc(S(=O)(=O)NN=C2CC(C)(C)CC(=O)C2(C)C)cc1
CC(C)(C)OC(=O)N(Cc1ccccc1)Cc1ccc(OCc2cccc(NC(=O)c3ccccc3)c2)cc1
O=S(=O)(c1cccc(C(F)(F)F)c1)N1c2ccccc2-n2cccc2C1c1cccnc1 (centres undefined)
Nc1ncnc2c1ncn2[C@@H]1O[C@H](C(=O)NCC(F)(F)F)[C@@H](O)[C@H]1O
Cc1ccccc1CN1CCN(CC(=O)NCc2ccccn2)C1=O
O=C(Nc1ccc(NC(=O)c2cccs2)cn1)c1ccco1
NC(=O)Cc1ccc2c(c1)[nH]c1ccccc12
CCCCCn1c(=O)[nH]c2cc(C(=O)NCCN(C)CCCC)ccc2c1=O
COc1ccc(CCNC(=O)COc2cc(C)cc3oc(=O)c(C)c(C)c23)cc1OC
O=C(NC1CC1)c1cccc(Br)c1
CCC(O)CNc1nc(-n2nc(C)cc2C)nc2sc3c(c12)CC(C)(C)OC3 (centres undefined)
CCc1ccc(Oc2coc3cc(OC(=O)c4cc5ccccc5oc4=O)ccc3c2=O)cc1
Cc1ccc(-c2cc(C(=O)NC3CCN(Cc4ccccc4)CC3)c3ccccc3n2)cc1
COc1ccc(OCc2ccc(-c3nc(C#N)c(N4CCN(c5ccccc5)CC4)o3)o2)cc1
Cc1cc(NC(C)C)n2c(nc3ccccc32)c1C#N
CCCCCCCCN1C(=O)[C@H](CC(=O)NCC23CC4CC(CC(C4)C2)C3)C[C@@]2(C(=O)OC)CCCCC=C12
Cc1cc(OCCCN2CCN(Cc3ccccc3)CC2)ccc1[N+](=O)[O-]
CCc1nc2ccc(C(=O)Nc3cc(-c4ccccc4)ccc3OC)cn2c1N(CC)CC(=O)N(C)C
CCCCCc1c(-c2cccc(Br)c2)ncn1CCc1ccccc1OC
Cc1ccc(S(=O)(=O)N2CCC(C)CC2)cc1C(=O)NCc1ccccn1
COc1ccc(CCN(Cc2cc3cccc(C)c3[nH]c2=O)C(=O)N2CCCC2)cc1OC
O=C(COc1coc(CN2CCN(c3ccccc3F)CC2)cc1=O)N1CCc2ccccc21

Potency, active:
C=CCn1c(-c2ccc(Cl)cc2)ccc(C#N)c1=O 28.2 µM
COc1cccc(-c2ccc(C#N)c(SCC(=O)NCCc3ccc(Cl)cc3)n2)c1 35.5 µM
CC(C)OCCCNc1ncnc2c1[nH]c1ccc(F)cc12 15.8 µM
CC(C)n1c(-c2cccs2)nc2ccccc21 3.98 µM
Cc1nc2ccn(Cc3cccnc3)c(=O)c2cc1C(=O)N1CCN(c2ccccc2F)CC1 25.1 µM
CCOC(=O)c1cc(C#N)c(N2CCCCC2)nc1-c1ccccc1 28.2 µM
Cc1nc2ccc(NC(=O)N3CCC(c4ccccc4)C3)cc2nc1C (centres undefined) 10 µM
COc1cccc(NC(=O)CN2CCN(c3nc(-c4cccc(OC)c4)cs3)CC2)c1 17.8 µM
CCOC(=O)c1cc2cc(C)ccc2[nH]1 14.1 µM
Cc1ccc(-c2ccc(=O)n(CC(=O)NCCCN3CCCCC3)n2)cc1 14.1 µM
Cc1nc2ccccc2cc1O 3.55 µM
